Here are results for 64 molecules from PubChem BioAssay AID1851 (National Center for Advancing Translational Sciences (NCATS), 2009).

Molecules are shown by their SMILES. Hit rate of the full screen: of about 16,000 compounds, about 5,700 (36%) were called active. Inconclusive results (about 24%) are left out. The list shows a part of the results. Unmarked numbers belong to inactive results. Calls follow the shape of the dose curve; as a rule, active = well fitted curve in the direction sought with a large enough effect; inconclusive = small, poorly fitted or top-dose-only effect, or effect the other way; inactive = no such curve, though single readings can be large or run the other way.
% is scaled to controls: 0 for no effect and ±100 for the full control effect.

Sequence of Cytochrome P450 1A2 (Homo sapiens) (P05177 whole entry, looked up): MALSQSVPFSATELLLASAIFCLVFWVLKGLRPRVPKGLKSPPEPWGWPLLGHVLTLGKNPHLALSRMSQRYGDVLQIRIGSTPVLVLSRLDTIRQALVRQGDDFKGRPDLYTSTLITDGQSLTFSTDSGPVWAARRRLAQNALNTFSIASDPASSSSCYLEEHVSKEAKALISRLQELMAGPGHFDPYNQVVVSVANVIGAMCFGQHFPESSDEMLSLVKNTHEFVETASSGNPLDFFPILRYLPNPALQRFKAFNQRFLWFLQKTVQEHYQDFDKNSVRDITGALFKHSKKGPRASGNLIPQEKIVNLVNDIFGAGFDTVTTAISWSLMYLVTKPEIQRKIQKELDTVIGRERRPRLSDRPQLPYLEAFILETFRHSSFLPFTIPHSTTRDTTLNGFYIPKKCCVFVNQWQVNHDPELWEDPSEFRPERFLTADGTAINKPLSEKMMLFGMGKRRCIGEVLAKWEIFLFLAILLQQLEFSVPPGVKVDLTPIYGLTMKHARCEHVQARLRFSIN

This test addresses Cytochrome P450 1A2 (Homo sapiens) (UniProt P05177). Nature of the test: Cytochrome panel assay with activity outcomes. Conditions: recombinant CYP, pro-luciferin dealkylation, luminescence, p450-cyp1a2; series mostly up to 57.1 µM; activity, negative = inhibition: at the top concentration.
With `O=C(O)CCc1ccc(-c2ccc(Cl)cc2)n1CCC(=O)O`, the “activity, negative = inhibition” value was -20.3%.
For `CCNc1nc(Sc2ccc(C)cc2)cc(C(F)(F)F)n1`, the AC50 is 3.16 µM (active).
In the case of `O=C1[C@@H]2[C@H]3[C@H](O)[C@H](O)C/C(=N/OCc4ccccc4)[C@H]3CC[C@H]2C(=O)N1c1ccc(F)cc1F`, the activity, negative = inhibition was -0.404% [at 11.4 µM].
On the same count and under the same terms, the same measure for `CO[C@@H]1COC(=O)[C@@H](C)NC(=O)C/C=C\[C@@H](C)[C@H](NS(=O)(=O)c2ccc(C)cc2)COC(=O)[C@H](C)NC(=O)C/C=C\[C@H]1C`: 1.37% [at 11.4 µM].
For `COc1ccc(-c2nc3cnc(N(C)C)nc3n(Cc3cccs3)c2=O)cc1`, the AC50 is 1.58 µM (active).
On the same count and under the same terms, to `COC(=O)c1sccc1NC(=O)CSc1cc(Cl)ccc1Cl` belongs 2.51 µM (active).
For the molecule `N/C(=N\OC(=O)Cc1ccc(Cl)cc1)c1cccnc1`, the AC50 is 11.2 µM (active).
Regarding `CCCCCCCCCCCCCCCC(=O)NC(C)C`, the “activity, negative = inhibition” value is -6.69%.
Consider `O=C(Cn1c(=O)n(Cc2ccco2)c(=O)c2c3c(sc21)CCCCC3)c1ccccc1`, for which the AC50 was 12.6 µM (active).
The same measure, in the same setting: to `O=C(CSc1nnc(Cn2nnc3ccccc32)o1)Nc1cccc(Cl)c1` belongs 12.6 µM (active).
Turning to `O=[N+]([O-])c1ccc2nc(-c3ccccc3)n(OCc3ccc(Cl)cc3)c2c1`, the AC50 was 2.24 µM (active).
Still for that read-out and setting: to `CC(=O)COC(=O)CCc1nc2ccccc2[nH]c1=O` belongs 6.31 µM (active).
Still for that read-out and setting: to `CCn1c(=O)c2c(O)cc(=O)oc2c2ccccc21` belongs 11.2 µM (active).
In the case of `CO/N=C(\C(=O)N[C@@H]1C(=O)N2C(C(=O)[O-])=C(C[N+]3(C)CCCC3)CS[C@@H]12)c1csc(N)n1`, the activity, negative = inhibition is 0.691% [at 25.6 µM].
Same read-out and setting: to `N[C@@H](Cc1cc(CP(=O)(O)O)cc(-c2ccccc2Cl)c1)C(=O)O` belongs 1.78%.
For the molecule `Cc1ncc(N=Nc2ccccc2Cl)c(-c2ccccc2)n1`, the AC50 was 0.631 µM (active).
As to `Cc1cc(=O)oc(C)c1C(=O)Nc1ccc(Cl)cn1`, the “activity, negative = inhibition” value is -24.2%.
The same measure, in the same setting: the same measure for `COc1cc(/C=N/NC(=O)c2cccnc2)ccc1OC(=O)c1ccc2c(c1)OCO2`: -25.7%.
With `Cc1ccnc2nc(C(=O)OCC(=O)Nc3ccc4c(c3)OC(F)(F)O4)nn12`, the AC50 was 8.91 µM (active).
As for `CCOc1ccc(/C=C/C(=O)Nc2ccc(OC)cc2[N+](=O)[O-])cc1`, the “activity, negative = inhibition” value was -27.7%.
Regarding `Cc1ccc(Cl)cc1-n1c(=O)cc(N2CC(C)OC(C)C2)[nH]c1=O` (centres undefined), the “activity, negative = inhibition” value was -1.42%.
Turning to `O=C(Cn1ccnc1[N+](=O)[O-])NCCO`, the activity, negative = inhibition was -3.66% [at 25.6 µM].
On the same count and under the same terms, to `N[C@@H](Cc1cnc[nH]1)C(=O)O` belongs -7.04%.
Still for that read-out and setting: the same measure for `CCOC(=O)C(C)Sc1nnc(CNC(=O)c2ccc(OC)cc2)n1C1CCCCC1` (centres undefined): -16.8%.
On to `CN(C)c1ccc(-c2nccc(NCc3cccs3)n2)cc1`, for which the AC50 was 0.398 µM (active).
In the case of `CNc1cc(OC)c(C(=O)N[C@@H]2CCN(Cc3ccccc3)[C@H]2C)cc1Cl`, the AC50 was 31.6 µM (active).
With `CC(C)(C)c1cc2cccnc2n1Cc1ccccc1`, the AC50 was 14.1 µM (active).
Same read-out and setting: to `CCC1(O)c2ccccc2-c2ncccc21` (centres undefined) belongs 14.1 µM (active).
`CC(=C/c1ccccc1)/C=N/n1cnnc1`: the AC50 is 2 µM (active).
For `Cc1cccc(C(=O)NC2CCN(C(=O)N3CCOCC3)CC2)c1`, the “activity, negative = inhibition” value is -14.5%.
Take `COc1ccc(-n2c(CNC(=O)c3cc(OC)c(OC)c(OC)c3)n[nH]c2=S)cc1`: the “activity, negative = inhibition” value was -29.2%.
As to `CCOC(=O)N/N=C1/C[C@@H](O)[C@@H](O)[C@@H]2[C@@H]3C(=O)N(c4cccc(Oc5ccccc5)c4)C(=O)[C@H]3CC[C@@H]12`, the activity, negative = inhibition is -6.44% [at 11.4 µM].
On the same count and under the same terms, the same measure for `Cc1ccc(CN2C(=O)CCC2C(=O)NCc2cccnc2)cc1` (centres undefined): 1.64%; for `CCOC(=O)C1CCCN(S(=O)(=O)c2ccccc2)C1` (centres undefined): -11.5%.
As to `Oc1cccc2ccc(SSc3ccc4cccc(O)c4n3)nc12`, the half-maximal activity concentration (AC50) is 3.16 µM (active).
Still for that read-out and setting: to `CCOC(=O)c1c(C(C)(C)C)oc2ccc(O)cc12` belongs 0.251 µM (active); to `CCn1c2ccccc2c2cc(NS(=O)(=O)c3ccccc3C)ccc21`, 3.16 µM (active); to `O=[N+]([O-])c1ccc2nc(-c3ccc(Cl)cc3)n(OCc3ccccc3)c2c1`, 2.51 µM (active).
As to `COc1ccc(F)cc1S(=O)(=O)NC(Cc1ccccc1)C(N)=O` (centres undefined), the AC50 result was “inactive”.
Still for that read-out and setting: the same measure for `CC(=O)NCCC(=O)Nc1sc2c(c1-c1nc3ccccc3[nH]1)CCCC2`: 7.08 µM (active).
In the case of `Cn1c(C(=O)NCC2CCCO2)cc2c(=O)n3ccccc3nc21` (centres undefined), the AC50 was 2.24 µM (active).
`CS(=O)(=O)N1CCN(c2ccc([N+](=O)[O-])c(NCc3ccccc3)c2)CC1`: the AC50 (usually the concentration giving half of the maximal activity seen) is 12.6 µM (active).
Take `COc1cccc(C2=NOC(C(=O)NCCN3CCOCC3)C2)c1` (centres undefined): the “activity, negative = inhibition” value was 14.5%.
Take `CC(=O)N[C@@H]1CONC1=O`: the “activity, negative = inhibition” value is -16.9% [at 11.4 µM].
Turning to `O=C1c2ccccc2-c2n[nH]c3cccc1c23`, the AC50 is 0.0158 µM (active).
On to `C=CC[C@@H]1C=C[C@@H](O/N=C\c2ccc(C(=O)N3[C@H](c4ccc(C)cc4)[C@@H](C)CC[C@H]3C(=O)OC)cc2)[C@@H](CO)O1`, for which the “activity, negative = inhibition” value is -12.6% [at 11.4 µM].
On the same count and under the same terms, the same measure for `[N-]=[N+]=Nc1ccc(C(=O)CSC[C@@H](NC(=O)CC[C@@H](N)C(=O)O)C(=O)NCC(=O)O)cc1`: -18.2%; for `Cc1ccc(S(=O)(=O)N2CCOCC2)cc1NC(=O)COC(=O)CCC(=O)c1cccs1`: -17.9%.
Consider `Nc1ncnc2nc(N3CCN(CCO)CC3)[nH]c12`, for which the activity, negative = inhibition was -1.17% [at 2.29 µM].
Consider `O=[N+]([O-])c1ccc(C2=Nn3c(nnc3-c3ccc(Cl)cc3)SC2)o1`, for which the AC50 is 0.158 µM (active).
As for `CC1(C)O[C@@H]2O[C@H]([C@@H]3COC(C)(C)O3)[C@H](N)[C@H]2O1`, the activity, negative = inhibition is 8.69% [at 2.29 µM].
In the case of `COc1ccc(C(Cl)=C(c2ccc(OC)cc2)c2ccc(OC)cc2)cc1`, the activity, negative = inhibition is -17.5% [at 25.6 µM].
Still for that read-out and setting: the same measure for `COc1ccc(C(=O)OC(C)CN2CCN(C)CC2)cc1OC` (centres undefined): -9.56%; for `O=C(Nc1ccc2nc(SCc3ccc(Cl)cc3)sc2c1)c1ccccc1C(=O)N1CCOCC1`: -12.7%; for `COC(=O)C1CCN(c2cc(=O)n(C3CCCCC3)c(=O)[nH]2)CC1`: -5.49%.
For the molecule `CC1(C)Oc2cc(N)c([N+](=O)[O-])cc2O1`, the AC50 is 8.91 µM (active).
The same measure, in the same setting: the same measure for `COc1ccc(COc2ccsc2C(=O)Nc2ccc(Cl)c(Cl)c2)cc1`: 3.16 µM (active); for `COc1cccc(NC(=S)NN2CCN(C)CC2)c1`: “inactive”.
In the case of `CC(=O)N1CCN(c2ccc(NC(=O)c3ccc(C)cc3)cc2)CC1`, the “activity, negative = inhibition” value was 0.154%.
The same measure, in the same setting: to `COc1ccc(CC(=S)N2CCOCC2)cc1OC` belongs 0.556%; to `CC(=O)OC[C@@H]1O[C@H](C/C=N\OCC[C@H]2C=C[C@H](OC(C)=O)[C@@H](COC(C)=O)O2)C=C[C@@H]1OC(C)=O`, -12.9% [at 11.4 µM].
`COc1ccc(S(=O)(=O)N2CCC(C(=O)NCC3CCCO3)CC2)cc1C` (centres undefined): the “activity, negative = inhibition” value was 11.5%.
Same read-out and setting: the same measure for `O=C(c1ccco1)N1CCN(C(=O)C2(S(=O)(=O)c3ccc(Cl)cc3)CC2)CC1`: -22%.
In the case of `CC(=O)N1CCC[C@@]2(CCN(Cc3nccs3)C2)C1`, the “activity, negative = inhibition” value was -9.06%.
